Screening data as filed in PubChem.
E-sel TNF inh: blocks E-selectin expression induced by TNF alpha. 0.71% of 120,000 active. inhibition, % at 2 µM. HUVEC TNFa-induced E-selectin immunofluorescence, high content;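 active means inhibition above the batch mean plus 3 SD, and confirmed as a hit on visual image review, cut at about 43% in these data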
CYP2C19 inhib: blocks human cytochrome P450 2C19 | 21% of 96,000 active | P33261 | CYP2C19 Supersomes, luciferin-H EGE luminescence, 30 min | inhibition, % at 5 µM | AID 778;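 active means CYP2C19 inhibition above a set limit at 5 µM in the primary screen, cut at about 50% in these data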
CYP2C9 inhib: inhibitors of human CYP2C9; P11712; 20% of 96,000 active; CYP2C9 Supersomes, luciferin-H conversion, luminescence; inhibition, % at 5 µM;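 active means blocking of liver enzyme CYP2C9 beyond about 50% at 5 µM, limit read from the data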
Target sequence (P11712 whole entry, looked up): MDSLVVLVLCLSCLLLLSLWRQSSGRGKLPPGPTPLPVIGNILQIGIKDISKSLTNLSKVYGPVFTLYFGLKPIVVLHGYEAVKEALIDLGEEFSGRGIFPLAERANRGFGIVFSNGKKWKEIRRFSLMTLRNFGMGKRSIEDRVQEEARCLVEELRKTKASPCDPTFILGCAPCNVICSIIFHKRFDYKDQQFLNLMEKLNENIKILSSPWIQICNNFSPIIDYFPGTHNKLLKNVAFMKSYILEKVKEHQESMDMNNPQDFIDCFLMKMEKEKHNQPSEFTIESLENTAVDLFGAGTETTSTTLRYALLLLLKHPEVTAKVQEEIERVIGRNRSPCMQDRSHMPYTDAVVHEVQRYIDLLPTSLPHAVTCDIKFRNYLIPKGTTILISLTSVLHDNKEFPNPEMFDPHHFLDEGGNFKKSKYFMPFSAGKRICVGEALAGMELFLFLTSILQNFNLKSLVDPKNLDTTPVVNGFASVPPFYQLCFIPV
CYP2C9 act: increases human cytochrome P450 2C9 activity; P11712; recombinant CYP2C9, luciferin-H conversion, luminescence; stronger effect = higher value; factor 1 = untreated enzyme, 0 = blocked; activation factor at 5 µM; 1.4% of 96,000 active;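 active means activation factor of 2 or more for CYP2C9 at a 5 µM dose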
CYP2C19 act: activators of human cytochrome P450 2C19; P33261; recombinant CYP2C19, luciferin-H EGE luminescence; stronger effect = higher value; 0 = fully inhibited enzyme, 1 = untreated enzyme; activation factor at 5 µM; 96,000 tested, under 10 active;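 active means activation factor of at least 2 at 5 µM in the primary screen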
cytoskel mod: modifiers of cytoskeleton assembly; HUVEC TNFa F-actin phalloidin imaging, high content; inhibition, % at 2 µM; AID 836; 0.18% of 91,000 active;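 active means inhibition above the batch mean plus 3 SD and confirmed as a hit by visual image inspection, cut at about 30% in these data, passing the limit was not always enough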
Hits are given with their value; i = inactive; nt = no result given. Compounds with a hit are over-represented: about 22% of the library has one in this group of screens.

SMILES	E-sel TNF inh	CYP2C19 inhib	CYP2C9 inhib	CYP2C9 act	CYP2C19 act	cytoskel mod
CCCn1c(=O)c(C(=O)NCc2ccncc2)c(O)c2ccccc21	i	68	80	i	i	i
COc1ccc(-n2nc3c(c2NC(=O)C2CCCC2)CS(=O)C3)cc1 (stereo not given)	nt	i	i	i	i	i
O=S(=O)(NCc1ccccc1)c1ccc2c(c1)OCCO2	i	i	i	i	i	i
O=C1C(c2ccncc2)=C(O)c2ccccc21	i	i	92	i	i	i
O=C(Nc1cccc(-c2nc3ccccc3[nH]2)c1)c1ccco1	i	82.4	71.9	i	i	i
CCOC(=O)c1oc2ccc(Br)cc2c1NC(=O)CN1CCN(C)CC1	i	i	i	i	i	i
CCOC(=O)c1ccc(Nc2nc(-c3cccnc3)nc3ccccc23)cc1	i	66	79	i	i	i
CN(C)CCN1CCc2ccccc21	i	i	i	i	i	i
Cc1cc([N+](=O)[O-])ccc1NCc1ccc2ccccc2c1	i	i	77.3	i	i	i
CCCOc1ccc(N2C(=O)CC(N3CCN(c4ccccc4F)CC3)C2=O)cc1 (stereo not given)	i	i	i	i	i	i
O=C(Cn1nnc(-c2ccccc2)n1)c1ccccc1	i	59	i	i	i	nt
CC(C)(C)NC(=O)c1ccc(COCC(F)(F)F)o1	i	i	i	i	i	i
Oc1cccc(C=NCc2ccccc2)c1O	i	i	i	i	i	nt
Cc1c(CNC(=O)c2cnn3c2NC(c2ccc(Br)cc2)CC3C(F)(F)F)cnn1C (stereo not given)	i	i	67	i	i	i
CCCC(=O)NC(=S)Nc1ccccc1C(=O)OC	i	59	i	i	i	i
O=C(CCn1nnc2ccccc21)Nc1nnc(Cc2ccc(F)cc2)s1	46.8	i	i	i	i	nt
O=C(CSC1=NCCS1)Nc1ccc(S(=O)(=O)NC2CCCCC2)cc1	i	i	56.1	i	i	i
Cc1onc(-c2c(F)cccc2Cl)c1C(=O)N1CCc2ccccc21	i	63	i	i	i	nt
CSc1ccccc1NC(=O)Cn1c(-c2cscn2)nc2ccccc21	i	98	78	i	i	i
CCc1nnc(NC(=O)c2ccc(COc3ccccc3)o2)s1	i	i	i	i	i	i
O=C(COc1ccc2ccccc2c1)NNC(=O)c1cccs1	i	nt	nt	nt	nt	nt
N#CC1=C(N)N(c2ccc(Br)cc2)C2=C(C(=O)CCC2)C1c1cccnc1 (stereo not given)	i	i	52	i	i	nt
CSc1nc(N2CCOCC2)c2c3c(sc2n1)CCCC3	i	i	i	i	i	i
COC(=O)c1ccc(NC(=O)C23CCC(C)(C(=O)O2)C3(C)C)cc1 (stereo not given)	i	i	i	i	i	i
Cc1ccc(S(=O)(=O)N(C)C)cc1NC(=S)NCCc1ccccn1	i	nt	nt	nt	nt	nt
SMILES	E-sel TNF inh	CYP2C19 inhib	CYP2C9 inhib	CYP2C9 act	CYP2C19 act	cytoskel mod
O=C(NC1CC1)c1sccc1-n1cccc1	nt	i	i	i	i	i
CCn1nc(C(=O)Nc2nc3ccccc3[nH]2)c2ccccc2c1=O	i	nt	nt	nt	nt	nt
COC(=O)c1ccccc1NC(=O)c1cnn2c(C(F)F)cc(C3CC3)nc12	i	i	i	i	i	i
O=C(Nc1ccc(S(=O)(=O)NC2CCCC2)cc1)c1cnccn1	i	i	95	i	i	i
Clc1cccc(Cl)c1-c1nnc2cccc(Cl)n12	i	nt	nt	nt	nt	i
O=C(CCn1c(=O)[nH]c2ccsc2c1=O)N(CCc1ccccc1)Cc1ccccc1	i	65.4	65.4	i	i	nt
CCN(CC)CCCC1(CN)OCCc2ccccc21 (stereo not given)	i	i	i	i	i	i
Cc1ccc2cc(C#N)c(SCC(=O)NNC(=O)Cc3ccccc3)nc2c1	i	nt	nt	nt	nt	nt
NC(=O)COC(=O)c1ccc(Oc2ccccc2)cc1	i	55	i	i	i	nt
CCOC(=O)Cn1nc(-c2ccc(C)cc2)ccc1=O	i	i	51.6	i	i	i
COc1ccc(NC(=O)CSc2nc(C)cc(C(F)(F)F)n2)cc1	i	65	i	i	i	i
CN(Cc1ccccc1)S(=O)(=O)c1ccc2c(c1)OCCO2	i	87.4	i	i	i	i
CCOC(=O)Nc1ccc2c(c1)N(C(=O)CCN(C)C)c1ccccc1S2	i	i	i	i	i	i
Cn1c(SCC(=O)NCCN2C(=O)CSC2=O)nc2ccccc2c1=O	nt	i	i	i	i	i
COc1ccc(N2CC(=O)N(c3ccccc3)C2=S)cc1	i	nt	nt	nt	nt	nt
